# aSyn UTR act = Activators via SNCA 5'UTR binding, MLPCN. 7.1% of 300,000 active. alpha-synuclein 5'UTR reporter, activators screen. AID 1814. activity score, % (tested at 7.5 µM), hits read low; in the data active = activity score below about -60%
# * marks the source's active call; other numbers are inactive results. These entries were drawn from the full list.
SMILES,aSyn UTR act
C(=C\c1ccc2ccccc2n1)/c1ccccc1,67
COc1ccc2cc3c(N)nn(C(=O)c4ccccc4Cl)c3nc2c1,65
COc1ccc(C/C(=N\O)c2ccc(OC)cc2)cc1,-89*
Cc1ccc(N=C/C(C(=O)C(F)(F)F)=C(\O)c2cccs2)cc1,-89*
CCC(C)(C)c1ccc2c(c1)C(=O)c1ccccc1C2=O,-71*
O=C(c1ccco1)N1CCN(c2ccc(N3CCCCC3)nn2)CC1,-133*
Cc1ccc(OC(=O)c2cccc([N+](=O)[O-])c2)c(-n2nc3ccccc3n2)c1,-278*
CCNc1nnc(CSc2nc3ccccc3s2)s1,-71*
COc1ccc(OC)c(C2CC(=O)N3CN(c4ccc(C)c(Cl)c4)CSC3=C2C#N)c1 (configuration not stated),-90*
CCCn1nnc(NC(=S)NC(=O)c2cccs2)n1,-102*
COc1ccc(OC(=O)NCCc2ccccc2)cc1,-134*
O=C(CN1C(=O)c2ccccc2S1(=O)=O)c1ccc2c(c1)OCCCO2,114
CC(C)(C)c1ccc(C(=O)NCc2ccc(Cl)cc2)cc1,-75*
Cc1cc(C(=O)CSc2ccc(F)cc2)cc(C)c1O,-109*
O=C(c1ccc(-c2ccccc2)cc1)N1CCCC1,-88*
O=C(/C=C/c1ccco1)Nc1ccc2nc3n(c(=O)c2c1)CCCC3,-176*
CCCCCCC(=O)Nc1ccc(Br)cn1,-62*
Cc1ccc(S(=O)(=O)c2ccc([N+](=O)[O-])cn2)cc1,-73*
CCCC(=O)Nc1ccc2nc(SCC(=O)Nc3ccc(N4CCOCC4)c(Cl)c3)sc2c1,-150*
Cc1ccc(CSc2ncnc3c2cnn3-c2ccccc2)cc1,-137*
O=C(Nc1ccccc1Cl)c1cc(=O)c2ccccc2o1,-144*
CC(C)CC(NC(=O)C1CCC(C)CC1)C(=O)Nc1ccc2c(c1)OCCO2 (configuration not stated),-62*
COC(=O)c1sc(NC(=O)c2ccc(C)o2)nc1C,-203*
COC(=O)Cn1c(=NC(=O)c2ccc(Cl)s2)sc2cc(F)ccc21,-111*
CCCCCCC(=O)c1c(C)[nH]c(C(=O)OCC)c1C,-114*
SMILES,aSyn UTR act
O=C(Nc1ccccc1)Nc1ccc(-n2ccc(C(F)(F)F)n2)cc1,-277*
COc1ccc(OCC(=O)c2c[nH]c3ccccc23)cc1,-90*
COc1ccc(C2=Nn3c(nnc3-c3ccc(OC)cc3)SC2)cc1,100
Cc1ccc(O)c(-n2nc3ccccc3n2)c1,-134*
CCCSc1nnc(NC(=O)Nc2ccccc2OC)s1,-144*
CC/C(=N\NC(=O)c1c[nH]c2ccccc12)c1cccs1,-122*
CC1CCC/C(=C(\C#N)c2nc(-c3cc4ccccc4oc3=O)cs2)C1 (configuration not stated),-122*
O=C(CNC(=O)c1ccc(F)cc1)c1ccc(Cl)cc1,-168*
CN(C)/C=C1\SC(=S)N(c2ccc(Br)cc2)C1=O,-100*
Cn1sc(NC(=O)c2cccc(Cl)c2)nc1=O,-118*
CC(C)NC1=C(Cl)C(=O)c2ccccc2C1=O,-91*
CC(=O)Nc1cc(-c2ccc(F)cc2)[nH]n1,-77*
COc1ccc(C(=O)NCC(=O)N/N=C/C(C)=C/c2ccco2)cc1OC,-62*
O=C(Nc1ccc(Cl)cc1)N1CCC(c2ccccc2)C1 (configuration not stated),-82*
O=C(O)c1ccc2noc(-c3ccccc3)c2c1,-119*
Oc1c(Br)cc(Br)cc1/C=N/Nc1ccc(Cl)nn1,97
S=c1nc2ccccc2c2nc(-c3ccccc3)[nH]n12,-64*
COc1cc(OC)cc(-c2cc3nc(C)cc(N4CCN(C(=O)c5ccco5)CC4)n3n2)c1,-70*
O=C(Cn1cc(C(F)(F)F)cc(Cl)c1=O)NCc1ccc(F)cc1,-81*
CC(OC(=O)c1ccc2c(c1)OCCO2)C(=O)c1ccccc1 (configuration not stated),-133*
O=C(Nc1nnc(C2CC2)s1)c1ccco1,-74*
Cc1ccc2c(c1)N=C(c1ccc(Cl)cc1)CO2,-152*
O=C(NCC1CC1(Cl)Cl)Nc1ccc(Cl)c(Cl)c1 (configuration not stated),-156*
COc1cc(/C=C/C(=O)CC(=O)/C=C/c2ccc(O)c(OC)c2)ccc1O,-85*
CCOc1ccc(Nc2nc(-c3sc(N)nc3C)cs2)cc1,-70*
SMILES,aSyn UTR act
Cc1ccccc1-c1nnc(SCc2ccccc2)o1,-191*
COc1ccc(C(=O)NCCn2ccc3ccccc32)cc1,-131*
O=C(CSc1ccc(-c2ccccc2)nn1)c1cccs1,-94*
Cc1cccc(NC(=O)CN2C(=O)N/C(=C\c3ccc(N4CCOCC4)cc3)C2=O)c1,-100*
CC(C)(C)C1CCc2c(sc(NC(=O)c3ccncc3)c2C(N)=O)C1 (configuration not stated),-131*
CC(=O)Nc1cccc(C(=O)N/N=C/c2ccccc2F)c1,-109*
O=C(c1cc(-c2cccc(Cl)c2)on1)N1CCCCCC1,-175*
O=C(O)CCC(=O)Nc1ccccc1C(=O)NCCc1ccccc1,-78*
Cc1ccccc1Nc1nc2ccccc2s1,-220*
CCc1ccccc1NC(=O)CN(C)C(=O)Cn1ncc(Cl)c(Cl)c1=O,-63*

# Screens: PubChem BioAssay, Broad Institute
